# Compounds with a hit are over-represented: about 5.4% of the library has one in this group of screens.
# Granule exo inh: lytic granule exocytosis inhibition; TALL-104 LAMP-1 surface exposure, flow cytometry; cells stimulated with thapsigargin and PMA; inhibition, % at 10 µM; 0.66% of 360,000 active;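 active means inhibition above about 55%, limit read from the data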
# ALR inh: human ALR oxidase inhibition via reduced H2O2. P55789. purified ALR, DTT oxidation, H2O2 HRP-luminol luminescence. inhibition, % (test concentration not listed). 3.8% of 290,000 active. AID 485317;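 active means mean replicate inhibition above about 79%, with every replicate also reaching it, limit read from the data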
# Target sequence (P55789 whole entry, looked up): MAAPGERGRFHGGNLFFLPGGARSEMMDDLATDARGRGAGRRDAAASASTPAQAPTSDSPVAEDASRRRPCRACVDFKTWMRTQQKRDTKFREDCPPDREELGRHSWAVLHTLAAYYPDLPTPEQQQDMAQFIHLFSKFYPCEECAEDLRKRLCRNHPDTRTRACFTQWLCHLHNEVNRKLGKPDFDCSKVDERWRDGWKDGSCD
# M18AAP inhibitor: PfM18AAP enzyme inhibition. AID 1822. 1.2% of 290,000 active. inhibition, % at 7.35 µM. recombinant PfM18AAP, H-Glu-NHMec fluorogenic cleavage;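 active means inhibition above the campaign mean inhibition over all tested compounds plus 3 SD, cut at about 28% in these data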
# JMJD2C inh: human JMJD2C demethylase inhibition | Q9H3R0 | 0.069% of 330,000 active | GST-JMJD2C(1-420) H3K9me3 demethylation, DELFIA europium | inhibition, % at 2.35 µM;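 active means more than half of a compound's replicate wells show inhibition beyond 50%, single wells judged on their own value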;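 further: signal counts dimethyl H3K9 product captured on neutravidin plate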
# Target sequence (Q9H3R0 1-420 limits assumed): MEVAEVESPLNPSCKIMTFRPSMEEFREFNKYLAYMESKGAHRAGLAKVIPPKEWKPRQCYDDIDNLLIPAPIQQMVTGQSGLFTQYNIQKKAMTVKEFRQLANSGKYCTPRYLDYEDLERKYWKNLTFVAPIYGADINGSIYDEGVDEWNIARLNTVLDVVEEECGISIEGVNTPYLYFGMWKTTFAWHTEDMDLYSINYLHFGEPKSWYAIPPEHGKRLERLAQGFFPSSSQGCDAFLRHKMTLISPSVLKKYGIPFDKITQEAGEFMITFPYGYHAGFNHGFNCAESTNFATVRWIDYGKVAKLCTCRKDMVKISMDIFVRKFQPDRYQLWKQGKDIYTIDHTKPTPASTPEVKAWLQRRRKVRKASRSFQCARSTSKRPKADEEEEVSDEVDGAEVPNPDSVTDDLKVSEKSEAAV
# beta cell repl: induces beta-cell replication in MIN6 cells; MIN6 cells proliferation, ATPlite luminescence, 48 h; cells starved in 0.2% serum; 100% = growth in 10% serum; proliferation, % at 10 µM; 0.29% of 330,000 active; AID 2380;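 active means compounds whose signal lies at least 3.5 SD above the mean of all wells on their plate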
# SMARCA2 activ: activators of SMARCA2 function. MG213 cells, MMTV-luciferase reporter, dexamethasone, overnight. 1% of 370,000 active. activation, % at 9.1 µM; in the data active means activation above about 7.8%
# Exocytosis CP01: lytic granule exocytosis inhibition | 11% of 1,500 active | inhibition, % at 10 µM | AID 651954 | TALL-104 cells, LAMP-1 externalization, flow cytometry; stimulated with PMA plus thapsigargin | shares compounds with Granule exo inh; in the data active means inhibition above about 60%
# Numbers stand for hits; – = inactive; ? = inconclusive; · = no result given.
SMILES,Granule exo inh,ALR inh,M18AAP inhibitor,JMJD2C inh,beta cell repl,SMARCA2 activ,Exocytosis CP01
Cc1cc(Br)cn2c(Cc3cccc(Cl)c3)c(C3CCCCC3)nc12,·,·,·,·,·,–,·
O=c1cc(CN2CCCC2)c2ccccc2o1,·,·,·,·,·,–,·
CC(C)(C)c1cc(CP(=O)(c2ccccc2)c2ccccc2)cc(C(C)(C)C)c1O,57.2,–,–,–,–,–,–
CCCCCC/C=C/c1ccc(OC)c([C@H]2[C@H]3C=CC[C@@H](C)[C@@H]3C(=O)N2Cc2ccccc2)c1,66.7,–,·,–,–,–,–
CCOc1ccc(CN(C)C(=O)c2ccc3ccccc3n2)cc1,–,–,–,–,–,–,·
COCCCNC(=O)c1ccccc1N(Cc1ccccc1)S(=O)(=O)c1ccccc1,68.9,–,–,–,–,–,–
COC(=O)[C@H](C)NC(=O)c1cc2c(cn1)[nH]c1ccccc12,–,–,–,–,–,–,·
COCCNC(=S)N(CCc1c(C)[nH]c2ccc(F)cc12)Cc1ccco1,63,–,–,–,–,–,–
CCC(=O)c1ccccc1OCCCN1CCC(Cc2ccccc2)CC1,65.0,–,–,–,–,–,–
Cc1ccc(S(=O)(=O)Nn2c(O)c(C=C3N=c4ccccc4=N3)sc2=S)cc1,–,–,–,–,–,–,·
C[C@H](CO)N1C[C@H](C)[C@@H](CN(C)C(=O)Nc2ccccc2)Oc2ccc(NS(=O)(=O)c3ccccc3)cc2C1=O,–,–,·,–,–,–,·
CC1(c2nnc(Cc3ccccc3)o2)CC(c2cccnc2)=NO1 (stereo unspecified),68.1,·,·,–,–,–,–
Cc1ccc2nc(C)/c(=N\O)c(C)nc2c1,–,?,–,–,–,–,·
C[C@@H]1OC(C2CCCCC2)N(C)[C@H]2C[C@H]3c4[nH]c5c(-c6ccc7c(c6)OCO7)cccc5c4CCN3C[C@@H]12 (stereo partly specified),·,·,·,·,·,–,·
O=C(NCc1ccncc1)C(=O)Nc1nc(C23CC4CC(CC(C4)C2)C3)cs1,77,–,–,–,–,–,–
C/C(=N\NC(=O)c1ccccc1OCCOc1ccccc1)c1ccccc1F,–,·,·,·,–,–,·
CC(=O)c1sc2nc(C)c3c(c2c1N)CCCC3,62,–,–,–,–,–,–
O=C(Cc1cccs1)N(Cc1cccs1)C1(C(=O)NC2CCCC2)CCCCC1,77,–,–,–,–,–,–
Nc1sccc1C(=O)c1ccc(Cl)cc1,82,·,–,–,·,–,–
O=C(CCN1CCc2ccccc2CC1)c1ccc2c(c1)OCCO2,100.8,–,–,–,–,–,78.1
CCOC(=O)C1(CCOc2ccccc2)CCN(Cc2ccc(F)c(OC)c2)CC1,72.1,·,–,–,–,–,–
Cc1cc(C(=O)CSc2nc3ccccc3[nH]2)c(C)n1CC1CCCO1 (stereo unspecified),90,–,–,–,–,–,77
COC(=O)[C@@]12CCCCC3=C1N(CCC3)C(=O)[C@H]2CC(=O)N1CCN(C(=O)C2CC2)CC1,·,·,·,·,·,–,·
CCOC(=O)C1(CCOc2ccccc2)CCN(Cc2ccc3c(c2)OCCO3)CC1,82.7,–,–,–,–,–,–
N#Cc1ccccc1S(=O)(=O)N1CCN(S(=O)(=O)c2ccc(Br)c(C(=O)O)c2)CC1,59.2,–,–,–,–,–,–
SMILES,Granule exo inh,ALR inh,M18AAP inhibitor,JMJD2C inh,beta cell repl,SMARCA2 activ,Exocytosis CP01
CCCCCCCCN1C(=O)[C@@H](CC(=O)NCc2ccccc2)C[C@@]2(C(=O)OC)C1=C[C@H](C(C)C)O[C@@H]2C1CC1,·,·,·,·,·,–,·
Cn1cccc1C(=O)N1CCN(S(=O)(=O)c2ccccc2F)CC1,·,·,·,·,·,–,·
Cc1ccc(C)c(NC(=O)CNS(=O)(=O)c2ccc3[nH]c(=O)oc3c2)c1,·,·,·,·,·,–,·
O=C(CCN1CCN(C(=O)c2ccccc2)CC1)c1ccc(Br)cc1,82,–,–,–,–,–,–
COC(=O)C1CN(Cc2cn(CCC3OCCO3)nn2)CCS(=O)(=O)N1Cc1ccc(C)cc1 (stereo unspecified),·,·,·,·,·,–,·
COc1cc(NC(=O)c2ccccc2)c(C)cc1NC(=O)CSc1nnc(-c2ccco2)n1Cc1ccco1,·,·,·,·,·,–,·
COc1cccc(/C=C2\CC3(OC(=O)C4CCCCC4)CCCN2C3)c1 (stereo unspecified),·,·,·,·,·,–,·
O=C(c1cccs1)N1CCN(c2ccc(F)cc2)CC1,–,·,–,–,–,–,·
CCOC(=O)C1(CCOc2ccccc2)CCN(Cc2ccc(O)c(OC)c2)CC1,69.9,·,–,–,–,–,–
Cc1cccc(CN2CCC(C(=O)Nc3cccc(-c4cccc(F)c4)c3)CC2)n1,61.8,–,–,–,–,–,–
CCN(c1ccccc1)S(=O)(=O)c1ccc(C(=O)N(CCCN(C)C)c2nc3cc4c(cc3s2)OCO4)cc1,69.6,–,–,–,–,–,–
CCOC(=O)N1CCN(c2c(F)cc3[nH]c(=S)[nH]c3c2Br)CC1,–,–,–,–,–,–,·
CCc1cc(C(=O)Cc2cnn(-c3ccccc3)c2)c(O)cc1O,–,–,–,–,–,–,·
COc1ccc(OC)c(NC(=O)c2cccc3c2C(=O)N(C2CCCCC2)C3)c1,78.3,–,–,–,–,–,–
O=S(=O)(c1ccccc1F)N1CCN(CC(O)c2ccccc2)CC1 (stereo unspecified),80.4,–,–,–,–,–,–
COc1ccc(/C=C/C(=O)NCCCNC(=O)/C=C/c2ccc(OC)c(OC)c2)cc1OC,–,–,·,–,–,–,·
O=S1(=O)CC(N2CCCC2)CN1Cc1cn(Cc2ccc(C(F)(F)F)cc2)nn1 (stereo unspecified),·,·,·,·,·,–,·
Cc1cc(C)n2nc(SCC(=O)N3CCCC3)nc2n1,–,–,·,–,–,–,·
CCOc1ccc(C(=O)CCN2CCCCCC2)cc1,100.6,–,–,–,–,–,64.3
C#CCNC(=O)c1cnn(-c2ccccc2)c1N,·,·,·,·,·,–,·
CCc1ccc(N(C(C)=O)C2C=CS(=O)(=O)C2)cc1 (stereo unspecified),75,–,–,–,–,–,–
COc1ccc(CNC(=O)C2CCN(C(=O)c3csc(Nc4ccc(C)cc4)n3)CC2)cc1,57.7,–,–,–,–,–,–
COc1ccc(C(=O)CSc2nnc(-c3ccco3)n2CC2CCCO2)cc1 (stereo unspecified),–,–,–,–,–,–,·
COc1ccc(C(=O)NNC(=S)NC(=O)c2ccc(Cl)cc2)cc1,·,–,·,–,–,–,·
CCOC(=O)C1(CCOC)CCN(Cc2cccc(OCc3ccccc3)c2)CC1,–,·,–,–,–,–,·
